Measured values published in a collection of fitness landscapes (doi:10.1016/j.celrep.2020.107928).
Whole data set: some 81,000 sequences, median “one-hybrid fitness for binding parS DNA” near -0.17, cut for the highest 2% near 0.51. The entries come from a sample that favours the highest values as a whole.

B1: Caulobacter ParB omega fusion; a variant is named by its letters at X, in order, B8GW30 (parent)
chain: MESVVVGEPGMSEGRRGLGRGLSALLGEVDAAPAQAPGEQLGGSREAPIEILQRNPDQPRRTFREEDLEDLSNSIREKGVLQPILVRPSPDTAGEYQIVAGERAWRAAQRAGLKTVPIMVRELDDLAVLEIGIIENVQRADLNVLEEALSYKVLMEKFERTQENIAQTIGKSXSHVANXMRLLXLPDEVQSYLVSGELTAXHARAIAAAADPVALAKQIIEGGLSVRETEALARKAPNLSAGKSKGGRPPRVKDTDTQALESDLSSVLGLDVSIDHRGSTGTLTITYATLEQLDDLCNRLTRGI

Variants of: B1
Test: one-hybrid fitness for binding parS DNA (scaled: cognate 1, non-cognate 0); higher = stronger binding
Details: with parS DNA site
Summary of the method: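 The reporter was HIS3, with the binding site 19 bp from the promoter, in E. coli USO used for bacterial one-hybrid selection of Caulobacter ParB libraries with four specificity codons randomised. Growth was on M9 lacking histidine, with 0.1 mM IPTG and 5 mM 3-AT, for 48 hours at 37°C. Illumina sequencing covered plasmids before and after selection; three replicate libraries were pooled and variants with under 10 reads dropped. A fitness score is the log change in variant-to-wild-type read ratio, rescaled to the cognate and non-cognate references.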

one-hybrid fitness for binding parS DNA, 0.976:
RCMC

one-hybrid fitness for binding parS DNA, 0.435:
RMMN

one-hybrid fitness for binding parS DNA, 0.389:
RHMN

one-hybrid fitness for binding parS DNA, 0.956:
RAMC

one-hybrid fitness for binding parS DNA, ≤ 0.2:
GQLN
NPSA
GPFR
RKTR
RHTD
NFTG
RHTK
RKTK
RMTK
DFTG
ARLR
MAAN
VTYC
VAAS
WVLT
IAPF
QMYC
YLQA
IPAC
RTTR
RSTP
VSEV
PLGR
SLYF
HVAN
SESV
KMES
AYKT
HFLP
IRCS
RNKR
RNVN
NALR
TTTT
IISE
HKNW
PIET
ILAD
RHFD
RHAP
RHFH
LHQT
RQAQ
LNHR
ERQR
SWSW
TRLI
CQYS
LSGY
HRTK
RDMC
RRMD
RRMH
RPMC
IMTG
GAKE
CNSF
GRPA
CRST
IKCT
RAMQ
RKMH
RFMD
RMMP
RAMR
RKMP
TLMF
GTMC
LVSA
ITSK
DYWG
THDS
RKMK
YPLS
RSMP
RHMP
RSMD
RTMP
AGSI
PTDS
FNHS
TAPE
GYWS
EPIG
PHQC
MHER
KLAC
REYG
REVS
REKN
RERH
REVG
QTIM
KYAR
EYFS
PLFV
VHQV
TPHK
RYNK
RYHK
RYCD
RYYH
RYHQ
IKAI
HHKY
RSDE
FGTM
PPRW
KGNG
QLTS
DASE
GWLC
EELW
SCTR
IRQT
VEHR
RYSP
RYWQ
RYGR
RYWK
RYSD
AIYV
RKII
QIVC
KAHG
VQHT
HLQY
RYRH
RYDH
RYRP
RYDP

one-hybrid fitness for binding parS DNA, 0.461:
RSTN

one-hybrid fitness for binding parS DNA, 0.89:
RYWG

one-hybrid fitness for binding parS DNA, 0.66:
REKS

one-hybrid fitness for binding parS DNA, 0.218:
RMTH

one-hybrid fitness for binding parS DNA, 0.466:
RYNY

one-hybrid fitness for binding parS DNA, 0.997:
RYYG

one-hybrid fitness for binding parS DNA, 0.382:
RYCN

one-hybrid fitness for binding parS DNA, 0.39:
RIMN

one-hybrid fitness for binding parS DNA, 0.625:
RRMC

one-hybrid fitness for binding parS DNA, 0.462:
RYLY

one-hybrid fitness for binding parS DNA, 0.908:
RHMC

one-hybrid fitness for binding parS DNA, 0.287:
REYS

one-hybrid fitness for binding parS DNA, 0.967:
RHTG

one-hybrid fitness for binding parS DNA, 0.371:
RHAN

one-hybrid fitness for binding parS DNA, 0.529:
RERS

one-hybrid fitness for binding parS DNA, 0.947:
RQAC

one-hybrid fitness for binding parS DNA, 0.92:
RYRG

one-hybrid fitness for binding parS DNA, 0.533:
REKG

one-hybrid fitness for binding parS DNA, 0.25:
RQAF

one-hybrid fitness for binding parS DNA, 0.905:
RKTG

one-hybrid fitness for binding parS DNA, 0.913:
RYDG

one-hybrid fitness for binding parS DNA, 0.242:
RNKF
RFMN

one-hybrid fitness for binding parS DNA, 0.971:
RYQG

one-hybrid fitness for binding parS DNA, 0.819:
RNKT

one-hybrid fitness for binding parS DNA, 0.31:
RYQM

one-hybrid fitness for binding parS DNA, 0.984:
RYSG

one-hybrid fitness for binding parS DNA, 0.897:
RKMC

one-hybrid fitness for binding parS DNA, 0.982:
RTMC

one-hybrid fitness for binding parS DNA, 0.207:
RYQF

one-hybrid fitness for binding parS DNA, 0.383:
RYYN

one-hybrid fitness for binding parS DNA, 0.324:
RYLM

one-hybrid fitness for binding parS DNA, 0.975:
RYNG

one-hybrid fitness for binding parS DNA, 0.229:
RLMP

one-hybrid fitness for binding parS DNA, 1:
RSTG
RTTG
RYHG

one-hybrid fitness for binding parS DNA, 0.977:
RFTG

one-hybrid fitness for binding parS DNA, 0.398:
RQFY

one-hybrid fitness for binding parS DNA, 0.816:
RQFC

one-hybrid fitness for binding parS DNA, 0.992:
RLMC
RMMC

one-hybrid fitness for binding parS DNA, 0.928:
RSMC

one-hybrid fitness for binding parS DNA, 0.965:
RHFS

one-hybrid fitness for binding parS DNA, 0.433:
RTMN

one-hybrid fitness for binding parS DNA, 0.974:
RYCG

one-hybrid fitness for binding parS DNA, 0.234:
RIMD

one-hybrid fitness for binding parS DNA, 0.477:
RTTY

one-hybrid fitness for binding parS DNA, 0.233:
GPYH

one-hybrid fitness for binding parS DNA, 0.279:
RQFM

one-hybrid fitness for binding parS DNA, 1.02:
RMTG

one-hybrid fitness for binding parS DNA, 0.97:
RYGG

one-hybrid fitness for binding parS DNA, 0.986:
RIMC
RYLG

one-hybrid fitness for binding parS DNA, 0.291:
RLMH

one-hybrid fitness for binding parS DNA, 0.824:
RFMC

one-hybrid fitness for binding parS DNA, 0.205:
RYGF

one-hybrid fitness for binding parS DNA, 0.514:
RNVT

one-hybrid fitness for binding parS DNA, 0.202:
RNVH

one-hybrid fitness for binding parS DNA, 0.933:
RHAS
